Activity calls are given as the source filed them. Unless noted, how the calls were made is not given here.
Experiments:
[1] = A549 cell viability effects, profiling panel, calcein-AM fluorescence, 48 h, basal (AID 1162); conditions: higher = more signal; further: test concentration not given here
[2] = adipocyte viability effects, profiling panel, cell-based, 3T3-L1 adipocytes, calcein-AM fluorescence, 48 h, basal (AID 1163); conditions: 3T3-L1 adipocytes viability, higher = more signal; further: test concentration not given here
[3] = HepG2 cell viability effects, profiling panel, calcein-AM fluorescence, 48 h, basal (AID 1164); conditions: higher = more signal; further: test concentration not given here
[4] = MM1S cell viability effects, profiling panel, calcein-AM fluorescence, 48 h, basal (AID 1165); conditions: higher = more signal;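 further: viability of MM1S multiple myeloma cells under basal unstimulated conditions; test concentration not given here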
[5] = basal RPMI8226 viability, no added stimulus, profiling panel, cell-based, calcein-AM fluorescence, 48 h, PK04 Diversity Set (AID 1166); conditions: RPMI8226 myeloma viability, higher = more signal;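 further: cells grown under basal conditions without added stimulus; test concentration not given here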
[6] = basal HepG2 mitochondrial membrane potential changes, profiling panel, cell-based, JC-1 fluorescence, 24 h, 100 nL compound (AID 1167); conditions: higher = more signal; further: test concentration not given here
[7] = basal 3T3-L1 adipocyte mitochondrial potential changes, profiling panel, cell-based, JC-1 fluorescence, 3T3-L1 adipocytes, 24 h, 100 nL compound (AID 1168); conditions: JC-1 mitochondrial fluorescence, higher = more signal, called active from +8 up or from −8 down; further: test concentration not given here
[8] = basal RPMI8226 mitochondrial membrane potential changes, profiling panel, cell-based, JC-1 fluorescence, 24 h, 100 nL compound (AID 1169); conditions: RPMI8226 myeloma, JC-1 mitochondrial potential fluorescence, higher = more signal; further: test concentration not given here
[9] = basal MM1S mitochondrial membrane potential changes, profiling panel, cell-based, JC-1 fluorescence, 24 h, 100 nL compound (AID 1170); conditions: higher = more signal; further: test concentration not given here
[10] = A549 lung cancer cell viability effects, profiling panel, resazurin fluorescence, 24 h, PK04 Diversity Set (AID 1171); conditions: higher = more signal, called active from +8 up or from −8 down; further: test concentration not given here
[11] = HepG2 liver cancer cell viability effects, profiling panel, resazurin fluorescence, 24 h, PK04 Diversity Set (AID 1172); conditions: higher = more signal; further: test concentration not given here
[12] = basal S. cerevisiae growth modulation, no modifier, primary screen, OD600, strain BY4716, 24 h, basal condition (AID 1173); conditions: OD600, 24 h, higher = more signal, called active from +8 up or from −8 down
[13] = MM1S myeloma cell viability, profiling panel, resazurin fluorescence, basal, 24 h, PK04 Diversity Set (AID 1174); conditions: higher = more signal, called active from +8 up or from −8 down;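 further: MM1S multiple myeloma cell line; test concentration not given here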
[14] = target: Dihydroorotate dehydrogenase (quinone), mitochondrial (Plasmodium falciparum (isolate 3D7)) (UniProt Q08210); assay: PfDHODH enzyme inhibitors, primary screen, biochemical, C-terminal His tag, absorbance 600 nm (AID 1175); conditions: DCIP absorbance 600 nm, higher = more signal, called active from +8 up or from −8 down;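 further: recombinant parasite enzyme with a five histidine tag at its C terminus; test concentration not given here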
[15] = P. aeruginosa biofilm formation inhibitors, primary screen, strain PAO1, LB-PBS medium, absorbance 600 nm (AID 1176); further: test concentration not given here; conditions: P. aeruginosa PAO1 growth/biofilm, A600, 12 h; higher = more signal
[16] = S. cerevisiae RM11-1a growth modifiers, primary screen, strain RM11-1a, OD600, basal, 24 h (AID 1177); conditions: OD600, 24 h, higher = more signal, called active from +8 up or from −8 down;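 further: cultures grown under basal conditions with no added stressor; test concentration not given here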
[17] = E. coli acrAB mutant growth effects, primary screen, E. coli filamentation inducers, strain DRC39, OD650, 24 h (AID 1178); conditions: higher = more signal, called active from +8 up or from −8 down;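 further: growth measured as culture turbidity by optical density at 650 nm; test concentration not given here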
[18] = E. coli acrAB mutant growth effects, primary screen, E. coli filamentation inducers, strain DRC39, OD650, 48 h (AID 1179);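 further: screen aims at cell division blockers that make cells filament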; conditions: E. coli DRC39 delta-acrAB growth, higher = more signal, called active from +8 up or from −8 down
[19] = RPMI8226 myeloma cell viability, profiling panel, resazurin fluorescence, basal, 24 h, PK04 Diversity Set (AID 1180); conditions: higher = more signal;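 further: RPMI8826 multiple myeloma cell line at 5000 cells per well; test concentration not given here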
[20] = target: E3 ubiquitin-protein ligase XIAP (Homo sapiens) (UniProt P98170); assay: XIAP binders, primary screen, biophysical, small-molecule microarray, fluorescence 635 nm (AID 1181); conditions: small-molecule microarray binding, higher = more signal;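 further: score merges 667 nm emission and signal to noise over triplicate slides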
Sequence of E3 ubiquitin-protein ligase XIAP (Homo sapiens) (P98170 whole entry, looked up): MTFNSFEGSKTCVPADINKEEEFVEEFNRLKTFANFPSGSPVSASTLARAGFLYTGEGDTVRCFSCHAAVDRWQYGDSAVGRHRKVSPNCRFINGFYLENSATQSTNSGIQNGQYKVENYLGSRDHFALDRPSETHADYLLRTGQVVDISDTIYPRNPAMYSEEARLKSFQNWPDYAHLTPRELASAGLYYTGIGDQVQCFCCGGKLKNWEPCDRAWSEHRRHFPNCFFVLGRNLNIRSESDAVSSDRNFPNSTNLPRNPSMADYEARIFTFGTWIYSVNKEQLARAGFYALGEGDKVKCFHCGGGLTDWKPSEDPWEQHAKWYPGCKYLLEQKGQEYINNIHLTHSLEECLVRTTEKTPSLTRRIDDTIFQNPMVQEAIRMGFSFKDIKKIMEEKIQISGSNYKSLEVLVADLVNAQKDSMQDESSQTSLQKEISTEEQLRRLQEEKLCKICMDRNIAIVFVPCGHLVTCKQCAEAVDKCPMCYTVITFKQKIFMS

Sequence of Dihydroorotate dehydrogenase (quinone), mitochondrial (Plasmodium falciparum (isolate 3D7)) (Q08210 whole entry, looked up): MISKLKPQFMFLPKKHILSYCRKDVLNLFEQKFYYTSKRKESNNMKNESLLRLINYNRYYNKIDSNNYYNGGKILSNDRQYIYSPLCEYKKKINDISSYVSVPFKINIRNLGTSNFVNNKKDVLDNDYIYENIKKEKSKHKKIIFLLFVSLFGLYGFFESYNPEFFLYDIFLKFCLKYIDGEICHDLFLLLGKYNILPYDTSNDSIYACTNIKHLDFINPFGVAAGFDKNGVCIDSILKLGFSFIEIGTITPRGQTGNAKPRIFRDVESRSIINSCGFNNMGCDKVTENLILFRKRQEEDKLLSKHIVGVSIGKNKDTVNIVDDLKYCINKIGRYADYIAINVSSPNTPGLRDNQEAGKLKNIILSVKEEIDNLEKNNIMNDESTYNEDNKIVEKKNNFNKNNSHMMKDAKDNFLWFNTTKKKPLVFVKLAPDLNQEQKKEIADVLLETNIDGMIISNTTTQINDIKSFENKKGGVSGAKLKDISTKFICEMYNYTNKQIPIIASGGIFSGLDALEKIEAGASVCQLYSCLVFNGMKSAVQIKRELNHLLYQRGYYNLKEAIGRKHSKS

SMILES	z-score [1]	z-score [2]	z-score [3]	z-score [4]	z-score [5]	z-score [6]	z-score [7]	z-score [8]	z-score [9]	z-score [10]	z-score [11]	z-score [12]	z-score [13]	composite z-score [14]	z-score [15]	z-score [16]	z-score [17]	z-score [18]	z-score [19]	composite z-score [20]
CCOC(=O)NN=C1C[C@@H](O)[C@@H](O)[C@@H]2[C@@H]3C(=O)N(c4cccc(Oc5ccccc5)c4)C(=O)[C@@H]3CC[C@@H]12	-0.382	0.279	-1.56	-0.454	-0.423	-0.0933	-0.451 (inactive)	-0.0715	0.524	-0.0206 (inactive)	0.358	-0.22 (inactive)	-0.285 (inactive)	-0.108 (inactive)	0.225 (inactive)	-0.114 (inactive)	-0.347 (inactive)	-1.28 (inactive)	0.0541	-0.122
C=C(C)C(=O)OCC1CN2[C@@H](CC[C@@H](C)[C@@H]2c2ccc(Br)cc2)C(=O)O1 (stereo not given in full)	-0.0348	-0.518	-0.442	0.151	0.0247	0.684	-0.614 (inactive)	-0.863	0.169	0.789 (inactive)	0.679	-0.638 (inactive)	0.653 (inactive)	-0.134 (inactive)	-0.564 (inactive)	-0.18 (inactive)	0.0293 (inactive)	-1.59 (inactive)	0.759	-0.0899
C=Cc1ccc([C@H]2N[C@H](C(=O)O)CC[C@@H]2C)cc1	-0.241	-0.173	0.453	-0.568	-1.15	0.547	0.0233 (inactive)	0.239	0.43	-0.439 (inactive)	-0.869	-0.366 (inactive)	-0.601 (inactive)	-0.13 (inactive)	-0.54 (inactive)	-0.649 (inactive)	0.505 (inactive)	0.296 (inactive)	-0.845	-0.168
C[C@@H](c1ccccc1)N1C(=O)[C@H]2[C@H]3[C@H](O)[C@H](O)CC(=NOCc4ccccc4)[C@H]3CC[C@H]2C1=O	0.654	-0.602	-0.159	0.503	0.13	0.879	0.925 (inactive)	0.00496	-1.55	-0.428 (inactive)	-0.137	-0.18 (inactive)	-1.03 (inactive)	-0.964 (inactive)	-0.179 (inactive)	0.783 (inactive)	0.273 (inactive)	1.12 (inactive)	0.76	-0.184
CO[C@H]1COC(=O)CCC[C@@H](C)[C@H](OC)COC(=O)[C@@H](C)NC(=O)CC=C[C@@H]1C	-0.682	1.07	-0.796	0.0819	-1.04	1.95	1.34 (inactive)	0.246	-0.754	1.02 (inactive)	0.0039	0.315 (inactive)	0.77 (inactive)	-2.33 (inactive)	-1.46 (inactive)	-1.07 (inactive)	-1 (inactive)	-0.345 (inactive)	0.0228	-0.138
CCCNC(=O)OC[C@H]1O[C@H](CCON=C(C)C)C=C[C@@H]1Oc1ccc(OC)cc1	0.171	0.008	-0.0737	-0.39	0.0566	-1.57	-1.43 (inactive)	0.255	0.276	0.095 (inactive)	-0.131	-2.44 (inactive)	-0.112 (inactive)	-0.411 (inactive)	0.736 (inactive)	-0.0159 (inactive)	0.675 (inactive)	-1.4 (inactive)	-0.331	-0.0859
COC(=O)[C@H](C)NC(=O)CCC1CC(OC(=O)NCc2cccc3ccccc23)CC2(CCCC(COC(=O)NCC(c3ccccc3)c3ccccc3)O2)O1 (stereo not given in full)	-0.101	-0.294	-0.618	-3.41	-1.22	1.21	-0.0303 (inactive)	-0.125	-0.493	2.23 (inactive)	1.64	-0.425 (inactive)	0.945 (inactive)	0.0975 (inactive)	-1.24 (inactive)	0.15 (inactive)	0.0127 (inactive)	0.393 (inactive)	1.04	-0.108
COCOc1ccc(Br)cc1C(=O)[C@@H]1O[C@H]1c1cccc(OC)c1	0.131	0.314	-0.418	-2.86	-1.51	-1.39	-0.276 (inactive)	-0.724	-0.261	-0.486 (inactive)	-0.0514	-8.36 (active)	-1.86 (inactive)	0.0095 (inactive)	-0.257 (inactive)	0.45 (inactive)	0.534 (inactive)	0.35 (inactive)	-0.516	0.184
CO[C@H]1COC(=O)[C@@H](C)COC(=O)[C@H](C)NC(=O)CC=C[C@H]1C	-0.235	0.18	0.314	0.0766	0.235	0.631	0.118 (inactive)	-0.693	0.86	0.488 (inactive)	0.926	-0.916 (inactive)	0.433 (inactive)	0.289 (inactive)	-1.13 (inactive)	-0.212 (inactive)	0.618 (inactive)	-0.539 (inactive)	0.351	-0.327
